Measurements as given in PubChem BioAssay AID1159580 (chemical genetic matrix, 2015).
In all, about 5,500 compounds went through this assay and about 2,000 (36%) were called active. Inconclusive results (about 18%) are left out. No stated cut-off is given here; in the data, active means normalized growth mostly below about 0.91 (no sharp cut-off); inconclusive means no clear call, values can overlap the other calls; inactive means mostly above about 0.92. This is one part of the list.

Test: chemical genetic growth profiling, strain panel (AID 1159580);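 further: tested at 20 µM; growth read once vehicle control cultures reached saturation at 30 °C; 1 = growth at the plate median or of vehicle wells; lower values mean less growth of the strain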
Conditions: growth OD

Measured: normalized growth

CN(C)CCCO[C@H]1[C@@H](C(O)CO)OC2OC(C)(C)O[C@@H]21 (stereo partly specified)
active: S. cerevisiae deletion strains, locus YNL307C, strain MCK1, hits give low values 0.871 | S. cerevisiae deletion strains, locus YOR184W, strain ser1, hits give low values 0.872
inactive: S. cerevisiae deletion strains, locus YNL071W, strain lat1, hits give low values 1.06 | S. cerevisiae deletion strains, locus YNL128W, strain TEP1, hits give low values 1 | S. cerevisiae deletion strains, locus YNL153C, strain GIM3, hits give low values 0.953 | S. cerevisiae deletion strains, locus YNL183C, strain NPR1, hits give low values 0.945 | S. cerevisiae deletion strains, locus YNL209W, strain ssb2, hits give low values 0.999 | S. cerevisiae deletion strains, locus YNL233W, strain BNI4, hits give low values 0.917 | S. cerevisiae deletion strains, locus YNL248C, strain rpa49, hits give low values 0.983 | S. cerevisiae deletion strains, locus YNL250W, strain rad50, hits give low values 0.936 | S. cerevisiae deletion strains, locus YNL271C, strain bni1, hits give low values 0.983 | S. cerevisiae deletion strains, locus YNL298W, strain CLA4, hits give low values 0.974 | S. cerevisiae deletion strains, locus YNL322C, strain KRE1 (second series), hits give low values 0.968 | S. cerevisiae deletion strains, locus YNL322C, strain KRE1, hits give low values 0.991 | S. cerevisiae deletion strains, locus YNR049C, strain mso1, hits give low values 0.971 | S. cerevisiae deletion strains, locus YNR052C, strain pop2, hits give low values 0.987 | S. cerevisiae deletion strains, locus YOL006C, strain TOP1, hits give low values 0.876 | S. cerevisiae deletion strains, locus YOL012C, strain htz1 0.444 | S. cerevisiae deletion strains, locus YOL147C, strain pex11, hits give low values 0.991 | S. cerevisiae deletion strains, locus YOR001W, strain rrp6, hits give low values 1.01 | S. cerevisiae deletion strains, locus YOR061W, strain CKA2, hits give low values 0.995 | S. cerevisiae deletion strains, locus YOR069W, strain VPS5, hits give low values 0.984 | S. cerevisiae deletion strains, locus YOR070C, strain gyp1, hits give low values 0.99 | S. cerevisiae deletion strains, locus YOR080W, strain dia2, hits give low values 0.968 | S. cerevisiae deletion strains, locus YOR083W, strain WHI5, hits give low values 0.953 | S. cerevisiae deletion strains, locus YOR106W, strain vam3, hits give low values 0.926 | S. cerevisiae deletion strains, locus YOR136W, strain idh2, hits give low values 0.966 | S. cerevisiae deletion strains, locus YOR144C, strain elg1, hits give low values 0.992 | S. cerevisiae deletion strains, locus YOR231W, strain MKK1, hits give low values 0.97 | S. cerevisiae deletion strains, locus YOR265W, strain rbl2, hits give low values 0.993 | S. cerevisiae deletion strains, locus YOR270C, strain vph1, hits give low values 0.925 | S. cerevisiae deletion strains, locus YOR290C, strain snf2, hits give low values 0.964 | S. cerevisiae deletion strains, locus YOR316C, strain cot1, hits give low values 0.988 | S. cerevisiae deletion strains, locus YPL051W, strain arl3, hits give low values 0.985 | S. cerevisiae deletion strains, locus YPL055C, strain LGE1, hits give low values 0.954 | S. cerevisiae deletion strains, locus YPL078C, strain atp4, hits give low values 0.973 | S. cerevisiae deletion strains, locus YPL106C, strain sse1, hits give low values 0.96 | S. cerevisiae deletion strains, locus YPL240C, strain hsp82, hits give low values 0.985 | S. cerevisiae deletion strains, locus YPL241C, strain CIN2, hits give low values 0.987 | S. cerevisiae deletion strains, locus YPL256C, strain CLN2, hits give low values 0.971 | S. cerevisiae deletion strains, locus YPR119W, strain clb2, hits give low values 0.992 | S. cerevisiae deletion strains, locus YPR141C, strain kar3, hits give low values 0.99 | S. cerevisiae deletion strains, locus YPR163C, strain tif3, hits give low values 0.986 | S. cerevisiae deletion strains, locus YPR167C, strain met16, hits give low values 0.992 | S. cerevisiae deletion strains, strain wtn01, hits give low values 0.922 | S. cerevisiae strains, strain wild type, hits give low values 0.909
